Assay results from PubChem BioAssay.
Values joined by “and” are separate entries in the source; they are usually repeats but may differ in a detail not shown here. Identical values can stand only once. Active and inactive are the calls of the source.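 The calls were made as follows, unless noted: active = thallium flux through the channel raised or lowered by more than 3 SD from vehicle-only wells, actives on both sides; inactive = the rest.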

What was measured:
[1] = stimulators of nuclear beta-catenin in C2C12, primary screen, imaging, WNT3A-conditioned medium, mouse C2C12, NPC library (AID 1117326; in the data active = nuclear beta-catenin stimulation mostly above about 4.2%, no sharp cut-off; inactive = mostly below about 10%); settings: stronger effect = higher value
[2] = stimulators of insulin release from INS-1E, primary screen, cell-based, 5 mM glucose, NPC library (AID 1117329;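 active = compound raises insulin release from rat beta cells at 5 mM glucose, no numeric limit stated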); settings: rat INS-1E insulin secretion, at 10 µM, stronger effect = higher value
[3] = growth inhibition of GSK3B-pretreated HCT116 cells – cell-based, CellTiter-Glo, 0.2 to 20 µM (AID 1117336;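 active = compounds lowering colon cancer cell viability after pretreatment blocking the GSK3B kinase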); settings: HCT116 viability after GSK3B inhibitor, at 20 µM, stronger effect = higher value
[4] = inhibition of endothelial tube formation, primary screen, imaging, VEGF stimulated, CD31 staining, tube area, NPC library (AID 1117340;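 active = compound that reduces growth-factor-driven endothelial tube area in a mixed cell culture, no cutoff stated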); settings: VEGF-stimulated ADSC/ECFC co-culture, at 10 µM, stronger effect = higher value
[5] = glucagon-like peptide 1 release enhancers, primary assay, NCI-H716 cell line, NPC library (AID 1117341;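 active = compound raises GLP1 secretion from the human gut endocrine cells, with no numeric limit stated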); settings: NCI-H716 cells, at 10 µM, stronger effect = higher value
[6] = HCT116 colon cancer cell growth inhibition, primary screen, CellTiter-Glo luminescence, NPC library (AID 1117342;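 active = compounds that lower survival of HCT116 colon cancer cells in the luminescence readout, no numeric limit stated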); settings: at 20 µM (top of the series)
[7] = CellTiter-Glo luminescent readout of SW480 viability loss, NPC library primary (AID 1117343;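 active = compounds that lower viability of the colon cancer cells in the luminescence readout, with no numeric limit stated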); settings: CellTiter-Glo luminescence; at 20 µM (top of the series)
[8] = decreased DLD-1 cellular survival, CellTiter-Glo luminescent readout, NPC compound collection, primary HTS (AID 1117346;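 active = compounds that lower survival of DLD-1 colon cancer cells in the luminescence readout, no cutoff given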); settings: DLD-1 viability, CellTiter-Glo luminescence; at 20 µM (top of the series)
[9] = target: 6-phosphogluconate dehydrogenase, decarboxylating (Homo sapiens) (UniProt P52209); assay: 6PGD enzyme inhibitors, primary screen, biochemical, human, recombinant enzyme, NADPH absorbance (AID 1159550;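 active = at least 20% inhibition of 6-phosphogluconate dehydrogenase activity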); settings: recombinant 6PGD, NADPH absorbance 341 nm; at 10 µM; stronger effect = higher value
[10] = modulation of C. elegans fzo-1 (AID 1259413; call rule not given here;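 also: fzo-1 mutant C. elegans worms in liquid wells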); settings: C. elegans fzo-1 modulator screen, mean read-out; stronger effect = higher value
[11] = differential killing of epithelial or mesenchymal cells, primary screen, imaging, PC-3E GFP, TEM4-18 mCherry, co-culture (AID 1345086;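 active = compounds killing one labelled cell type while sparing the other, by normalised counts and ratio limits, not self-fluorescent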;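 as to all read-outs here: cells exposed to compound for 72 h before imaging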;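 as to red/green cell ratio (normalised): normalised mesenchymal count divided by normalised epithelial count so high means epithelial killing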); settings: imaging cell counts, at 1 µM; for red/green cell ratio (normalised): actives lie on both sides, counts scaled to control wells, 1 = unselective
[12] = survival rescue of mitochondrial mutant cells in low glucose, primary screen, MELAS cybrids, Rieske KO mouse fibroblasts, CellTiter-Glo (AID 1508586;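 active = mean z-score across replicates of 1.96 or higher in either the MELAS or the Rieske mutant cell line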;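 also: z relative to plate mean and SD of compound and empty wells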)
[13] = target: NAD(+) hydrolase SARM1 (Homo sapiens) (UniProt Q6SZW1); assay: SARM1 TIR NADase inhibitors, cell lysate, NAD-Glo luminescence (AID 1508614;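 active = compound whose remaining NAD level is above about 45 nM, limit read from the data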;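 also: higher remaining NAD means stronger inhibition of SARM1 NADase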); settings: SAM-TIR HEK293T lysate NADase, at 1 µM, stronger effect = higher value
[14] = target: Mitogen-activated protein kinase 7 (Homo sapiens) (UniProt Q13164); assay: ERK5 transactivation activators in reporter cells, primary screen, cell-based, HTS (AID 1508626;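 active = luciferase signal above three times the same-plate solvent-only control wells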;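 also: luciferase driven by Gal4-ERK5 fusion binding five Gal4 sites before minimal TATA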); settings: HeLa Gal4-ERK5 transactivation, 18 h, at 5 µM, stronger effect = higher value
[15] = system: F380Y; assay: modulators of BK channel variants, profiling panel, selectivity assay, cell-based, U2OS BacMam, thallium flux, beta subunits (AID 1259406); settings: at 30 µM;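 also: initial slope of Thallos dye fluorescence rise after thallium is added; log ratio against the mean of 0.3% DMSO vehicle wells on the same plate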
[16] = system: F380Y/beta1; assay: as above; settings: at 30 µM
[17] = system: F380Y/beta2Delta; assay: as above; settings: at 30 µM
[18] = sensitizers of A549 cells to miR-34 induction, primary screen, imaging, A549 dox-inducible miR-34, nuclei and caspase counts (AID 1347080;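 active = compounds whose cell count with miR-34 switched on is under 0.7 times the count with it off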); settings: A549 miR-34 inducible, Hoechst nuclei count, 48 h
[19] = measured here: epithelial PC-3E GFP cell survival
[20] = measured here: mesenchymal TEM4-18 mCherry cell survival
[21] = MELAS cybrid survival, CellTiter-Glo 48 h, stronger effect = higher value
[22] = Rieske KO mouse fibroblast survival, CellTiter-Glo 72 h

Sequence of NAD(+) hydrolase SARM1 (Homo sapiens) (Q6SZW1 whole entry, looked up, the tested form may be a part): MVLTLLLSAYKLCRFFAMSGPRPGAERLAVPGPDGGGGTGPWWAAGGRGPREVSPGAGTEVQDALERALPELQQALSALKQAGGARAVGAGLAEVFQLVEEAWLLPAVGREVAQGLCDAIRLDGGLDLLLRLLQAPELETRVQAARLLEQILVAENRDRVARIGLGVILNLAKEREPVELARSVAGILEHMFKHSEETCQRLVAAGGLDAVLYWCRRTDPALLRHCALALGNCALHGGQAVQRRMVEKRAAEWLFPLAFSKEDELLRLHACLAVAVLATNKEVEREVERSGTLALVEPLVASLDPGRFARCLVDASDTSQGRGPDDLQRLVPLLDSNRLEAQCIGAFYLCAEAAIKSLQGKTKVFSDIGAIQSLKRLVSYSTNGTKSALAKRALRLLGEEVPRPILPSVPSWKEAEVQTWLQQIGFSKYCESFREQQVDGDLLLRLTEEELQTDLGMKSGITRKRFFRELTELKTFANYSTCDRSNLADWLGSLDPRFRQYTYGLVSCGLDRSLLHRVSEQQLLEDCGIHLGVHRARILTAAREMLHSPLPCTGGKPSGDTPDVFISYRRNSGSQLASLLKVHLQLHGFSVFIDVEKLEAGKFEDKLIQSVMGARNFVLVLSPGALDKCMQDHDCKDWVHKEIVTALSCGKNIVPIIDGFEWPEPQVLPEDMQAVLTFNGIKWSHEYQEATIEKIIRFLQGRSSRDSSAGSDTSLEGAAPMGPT
Sequence of Mitogen-activated protein kinase 7 (Homo sapiens) (Q13164 whole entry, looked up, the tested form may be a part): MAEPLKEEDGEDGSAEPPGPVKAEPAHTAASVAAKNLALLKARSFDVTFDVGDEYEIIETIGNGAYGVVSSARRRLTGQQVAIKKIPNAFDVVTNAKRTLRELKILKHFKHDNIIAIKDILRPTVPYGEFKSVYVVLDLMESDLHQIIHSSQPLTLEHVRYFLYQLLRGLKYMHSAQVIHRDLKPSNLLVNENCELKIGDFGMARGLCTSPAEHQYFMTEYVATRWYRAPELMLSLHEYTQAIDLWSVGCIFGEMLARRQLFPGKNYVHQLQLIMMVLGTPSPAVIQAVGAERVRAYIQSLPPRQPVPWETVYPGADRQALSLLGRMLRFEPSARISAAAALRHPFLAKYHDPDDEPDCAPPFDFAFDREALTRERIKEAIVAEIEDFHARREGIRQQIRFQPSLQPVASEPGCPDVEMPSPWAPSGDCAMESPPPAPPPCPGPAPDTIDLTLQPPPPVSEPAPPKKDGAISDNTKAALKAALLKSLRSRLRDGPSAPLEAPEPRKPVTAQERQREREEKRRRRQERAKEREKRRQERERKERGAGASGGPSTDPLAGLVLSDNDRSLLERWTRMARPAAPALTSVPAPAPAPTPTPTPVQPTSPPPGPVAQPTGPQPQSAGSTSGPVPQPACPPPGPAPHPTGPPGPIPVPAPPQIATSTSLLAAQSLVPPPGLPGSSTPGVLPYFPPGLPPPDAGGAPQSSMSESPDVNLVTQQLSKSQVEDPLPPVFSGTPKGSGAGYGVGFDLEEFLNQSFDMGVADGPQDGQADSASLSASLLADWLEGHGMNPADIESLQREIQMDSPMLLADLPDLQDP
Sequence of 6-phosphogluconate dehydrogenase, decarboxylating (Homo sapiens) (P52209 whole entry, looked up): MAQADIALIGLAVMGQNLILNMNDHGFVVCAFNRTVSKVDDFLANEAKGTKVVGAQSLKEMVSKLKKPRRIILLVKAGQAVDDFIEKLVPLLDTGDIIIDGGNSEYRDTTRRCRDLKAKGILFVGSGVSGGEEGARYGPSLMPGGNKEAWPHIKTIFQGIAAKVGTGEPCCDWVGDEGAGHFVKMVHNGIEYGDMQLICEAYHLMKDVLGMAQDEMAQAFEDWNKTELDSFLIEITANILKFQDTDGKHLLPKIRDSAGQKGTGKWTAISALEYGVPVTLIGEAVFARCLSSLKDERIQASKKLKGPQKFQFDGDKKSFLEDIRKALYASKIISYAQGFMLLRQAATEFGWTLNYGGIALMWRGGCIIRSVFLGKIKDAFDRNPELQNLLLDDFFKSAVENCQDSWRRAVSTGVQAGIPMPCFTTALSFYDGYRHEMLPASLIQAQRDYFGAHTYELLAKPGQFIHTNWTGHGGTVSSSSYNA

CC(COc1ccccc1)N(CCCl)Cc1ccccc1 (configuration not stated)
inactive: nuclear beta-catenin stimulation ([1]; at 10 µM) 1.1% | insulin secretion stimulation [2] 2.8% | viability decrease [3] -32.1% | tube area decrease [4] 7% | GLP1 secretion stimulation [5] 3.8% | inhibition of viability [6] -3.6% | viability decrease (inhibition) [7] 13% | viability decrease (inhibition) [8] -2.9% | inhibition [9] 0.0837% | mean signal [10] 239 | red/green cell ratio (normalised) [11] 1.22 | z-score [12, 21] -0.333 and -0.71 and -0.596 | remaining NAD [13] 10 nM | luciferase signal [14] 68 AU | log fold change Tl+ flux [15] -0.0529 | log fold change Tl+ flux [16] -0.00151 | log fold change Tl+ flux [17] -0.054
-0.3%: nuclear beta-catenin stimulation ([1]; stimulation, at 2 µM)
1.17: normalised cell number [11, 19]
0.469 and 0.0989 and -0.341: z-score [12, 22]
1.43: normalised cell number [11, 20]

COc1ccc(Cl)cc1C(=O)NCCc1ccc(S(=O)(=O)NC(=O)NC2CCCCC2)cc1
inactive: nuclear beta-catenin stimulation ([1]; at 10 µM) -0.8% | viability decrease [3] 17.8% | tube area decrease [4] 12% | GLP1 secretion stimulation [5] 4.4% | inhibition of viability [6] 20% | viability decrease (inhibition) [8] 14.1% | inhibition [9] 12.3% | mean signal [10] 242 | red/green cell ratio (normalised) [11] 1.5 | z-score [12, 21] 0.114 and -0.333 and 0.459 | remaining NAD [13] 10 nM | luciferase signal [14] 52 AU | log fold change Tl+ flux [15] 0.0726 | log fold change Tl+ flux [17] 0.0268
1.05: normalised cell number [11, 20]
active: insulin secretion stimulation [2] 28.1% | viability decrease (inhibition) [7] 72.3% | log fold change Tl+ flux [16] 0.119
0.7: normalised cell number [11, 19]
-0.5%: nuclear beta-catenin stimulation ([1]; stimulation, at 2 µM)
0.113 and 0.377 and -0.0891: z-score [12, 22]

CC(=O)CC(c1ccccc1)c1c(O)c2ccccc2oc1=O (configuration not stated)
-0.222: z-score [12, 22]
0.2%: nuclear beta-catenin stimulation ([1]; stimulation, at 2 µM)
11100 and 5980 and 13300: cell count ([18]; measured here: total cells without miR-34 induction)
1.05: normalised cell number [11, 19]
inactive: nuclear beta-catenin stimulation ([1]; at 10 µM) 3.2% | insulin secretion stimulation [2] 0.2% | viability decrease [3] -5.05% | tube area decrease [4] -0.7% | GLP1 secretion stimulation [5] 3.5% | inhibition of viability [6] -17.8% | viability decrease (inhibition) [7] 32.5% | viability decrease (inhibition) [8] 7% | inhibition [9] 6.78% | mean signal [10] 249 | red/green cell ratio (normalised) [11] 0.98 | fold change ([18]; stronger effect = lower value, cell number ratio, induced over uninduced) 0.928 and 0.882 and 0.918 | z-score [12, 21] -0.697 | remaining NAD [13] 10 nM | luciferase signal [14] 136 AU | log fold change Tl+ flux [15] -0.00266 | log fold change Tl+ flux [16] -0.0341 | log fold change Tl+ flux [17] 0.0322
1.02: normalised cell number [11, 20]
10300 and 5280 and 12200: cell count ([18]; measured here: total cells with miR-34 induction, stronger effect = lower value)
1.54 and 1.82 and 3.53: fold change ([18]; measured here: relative caspase fold change +Dox/-Dox)
